For 39 molecules, outcome and AC50 results are on record in PubChem BioAssay (EPA / NIEHS).

Where “and” joins values, the source holds several entries; their conditions need not be identical. Identical values can stand only once. Where a structure was tested more than once in an assay, its records may differ in their call. Calls of active or inactive are those of the source. How the source made its calls: active means hit-call score of the fitted dose curve at least 0.9, where 1 is the maximum; inactive means score below 0.9.

Read-out in this test: Glutamate-cysteine ligase regulatory (GCLM), GCLM (gene 2730)
Put plainly: LTEA_HepaRG_GCLM: Life Technologies and Expression Analysis (LTEA) Assay for Glutamate-cysteine ligase regulatory (GCLM) using HepaRG (AID 2283500). To be noted: mRNA level, 48 h; actives raise or lower the signal. How it is done: LTEA_HepaRG is a cell based, multiplexed-readout assay that uses HepaRG, a human liver cell line, with measurements taken at 48 hours after chemical dosing on a 96-well plate.LTEA_HepaRG_GCLM is one of 102 assay component(s) measured in the LTEA HepaRG cell culture assay. It is a marker of Cell proliferation, survival, death.Data from the assay component LTEA_HepaRG_GCLM was analyzed into 1 endpoint. This assay endpoint, LTEA_HepaRG_GCLM, was analyzed with bidirectional fitting relative to DMSO as the negative control and baseline of activity. Using a type of inducible reporter, measures of mRNA induction for gain or loss-of-signal activity can be used to understand regulation of transcription factor activity. To generalize the intended target to other relatable targets, this assay endpoint is annotated to the ligase intended target family, where the subfamily is C-N ligase.
A total of 1060 chemcials from the ToxCast library were tested in eight-point concentration-response experiments. Cell culture and cytotoxicity assays were conducted at Thermo Fisher Scientific's Custom Services facility (Madison, WI). A single lot of human HepaRG cells (Thermo Fisher Scientific, Frederick, MD) was used for the cell culture experiments. 96-well format collagen type I coated plates of human HepaRG cells were prepared using established methods. Briefly, cryopreserved HepaRG cells were thawed, plated at a density of approximately 100,000 cells/well in HepaRG Thaw, Plate, and General Purpose media (HPRG770, Thermo Fisher Scientific), and incubated for 48 hours. 0.5% DMSO was selected as vehicle control to balance the requisite need of DMSO in HepaRG cultures to maintain differentiation (for example, baseline metabolism, proportions of hepatocytes vs. cholangiocytes), while enabling further hepatic receptor pathway activation (for example, PXR and CAR) in response to chemical exposure. 48 hours after plating, the culture medium was replaced with HepaRG Serum-Free Incudtion Media. Cells were exposed to each test chemical in duplicate and maintained in CO2 incubators for another 48 hours. Chemical plates were thawed to room temperature and 200x concentrations of treatment groups were prepared. 8-point conentration-reponse curves were made with the highest exposure at 100 uM, followed by half-log dilutions, all in 0.5% DMSO. Each test plate contained variouse controls, induction positive controls (1mM phenobarbital), cytotoxicity positive controls ([…] aflatoxin B1), vehicle controls (0.5% DMSO), and total lysis controls (0.5% DMSO). Cell morphology images were taken using an Essen IncuCyte FLR automated microscope, with six 96-well plates imaged in about 24 minutes. Images were captured and exported and JPEG files. Spent culture media was transfered to black-well plates for the LDH assay, and remaining media was sorted at -80 C for later use. Cells were treated with RLT buffer and frozen until shipped for gene expression analysis. Total RNA was isolated from the cell suspension in 75 uL of Buffer RLT (Qiagen, Germantown, MD 20874) by Quintiles/Expression Analysis (Durham, NC) using a custom isolation procedure. Total RNA from each plate well was transferred to a preamplification plate. Fluidigm's 96.96 Dynamic ArrayTM (Fluidigm, Amsterdam, the Netherlands) technology was used for gene expression analyses by quantitative reverse transcription polymerase chain reaction (qRT-PCR, performed by Quintiles/Expression Analysis, Durham, NC)89. Standard TaqManTM Assays (Applied Biosystems/ThermoFisher Scientific, Foster City, CA) were used to assess the expression of 93 genes selected based on their selectivity and sensitivity to important hepatic receptors known to be modulated by environmental chemicals; importance in human hepatocyte functionality; and hepatotoxicity. […]
On to `CC(C)C1(C)N=C(c2nc3ccccc3cc2C(=O)O)NC1=O` (stereo not given), for which the outcome was inactive.

With `Cc1c(F)c(F)c(COC(=O)C2C(/C=C(\Cl)C(F)(F)F)C2(C)C)c(F)c1F` (stereo not given), the molecule was called inactive.

Regarding `CCCCOC(=O)c1ccccc1C(=O)OCCCC`, the outcome was inactive.

For the molecule `CNC(=O)ON=CC(C)(C)SC`, the molecule was classed as inactive.

Turning to `CO/C=C(/C(=O)OC)c1ccccc1Oc1cc(Oc2ccccc2C#N)ncn1`, the AC50 – broadly, the concentration at which the activity in the assay is half-maximal – was 75.6 µM (active) and 63.3 µM (active) and 71.8 µM (active).

In the case of `COc1nc(NC(C)C)nc(NC(C)C)n1`, the molecule was classed as inactive.

As for `COc1ccc(C(c2ccc(OC)cc2)C(Cl)(Cl)Cl)cc1`, the concentration at half-maximal activity (AC50) was 49.8 µM (active).

As for `CC(Oc1ccc(Cl)cc1Cl)C(=O)O` (stereo not given), the molecule was classed as inactive.

With `COc1cnc(OC)n2nc(NS(=O)(=O)c3c(OCC(F)F)cccc3C(F)(F)F)nc12`, the result was inactive.

For `CON(C)C(=O)Nc1ccc(Cl)c(Cl)c1`, the AC50 was 73.2 µM (active).

With `C=CCC1=C(C)C(OC(=O)C2C(C=C(C)C)C2(C)C)CC1=O` (stereo not given), the result was inactive.

On to `COP(=S)(OC)Oc1nc(Cl)c(Cl)cc1Cl`, for which the outcome was inactive.

`CCCN(CCC)c1c([N+](=O)[O-])cc(S(N)(=O)=O)cc1[N+](=O)[O-]`: the molecule was classed as inactive and the AC50 is 92 µM (active).

For `Oc1ccccc1-c1ccccc1`, the molecule was classed as inactive.

`O=C(O)c1nc(Cl)ccc1Cl`: the outcome was inactive.

Take `CCNc1nc(Cl)nc(NCC)n1`: the outcome was inactive.

`O=C(O)COc1nc(Cl)c(Cl)cc1Cl`: the molecule was classed as inactive.

Regarding `COP(N)(=O)SC` (stereo not given), the outcome was inactive.

Regarding `CC(C)Oc1cc(-n2nc(C(C)(C)C)oc2=O)c(Cl)cc1Cl`, the AC50 is 50 µM (active).

For the molecule `CC1=C(C(=O)Nc2ccccc2)SCCO1`, the call was inactive.

As to `Fc1ccc(Oc2ccnc3cc(Cl)cc(Cl)c23)cc1`, the molecule was called inactive.

Turning to `CCOC(=O)C(Cl)Cc1cc(-n2nc(C)n(C(F)F)c2=O)c(F)cc1Cl` (stereo not given), the molecule was classed as inactive.

`C=CC1(C)OC(=O)N(c2cc(Cl)cc(Cl)c2)C1=O` (stereo not given): the molecule was called inactive.

Consider `COC(=O)C=C(C)OP(=O)(OC)OC`, for which the molecule was classed as inactive.

With `C=CCC1=C(C)[C@@H](OC(=O)[C@@H]2[C@@H](C=C(C)C)C2(C)C)CC1=O`, the result was inactive.

As for `CCc1nn(C)c(C(=O)NCc2ccc(C(C)(C)C)cc2)c1Cl`, the concentration at half-maximal activity (AC50) is 12.2 µM (active).

As for `CC(C)(C)c1ccc(CSc2cnn(C(C)(C)C)c(=O)c2Cl)cc1`, the AC50 is 4.86 µM (active).

Consider `CCNc1nc(Cl)nc(NC(C)C)n1`, for which the molecule was called inactive.

Turning to `Cc1cc(Cl)ccc1OCC(=O)O`, the result was inactive.

With `CCCCC(CC)COC(=O)c1ccccc1C(=O)OCC(CC)CCCC` (stereo not given), the result was inactive.

Take `COC(=O)N(OC)c1ccccc1COc1ccn(-c2ccc(Cl)cc2)n1`: the AC50 is 50 µM (active).

For the molecule `CNC(=S)S`, the result was inactive.

In the case of `N#CC(CCc1ccc(Cl)cc1)(Cn1cncn1)c1ccccc1` (stereo not given), the AC50 is 67.3 µM (active).

As for `CCCCNC(=O)n1c(NC(=O)OC)nc2ccccc21`, the molecule was classed as inactive.

Take `Cc1ccc(-c2c(Cl)nc(C#N)n2S(=O)(=O)N(C)C)cc1`: the call was inactive.

On to `CS/C(C)=N/OC(=O)N(C)SN(C)C(=O)O/N=C(\C)SC`, for which the molecule was called inactive.

Consider `CCON=C(CC)C1=C(O)CC(c2c(C)cc(C)cc2C)CC1=O` (stereo not given), for which the molecule was called inactive.

As to `O=C(Nc1ccccc1)Nc1ccnc(Cl)c1`, the half-maximal activity concentration (AC50) was 84.8 µM (active).

For the molecule `CC1COC(Cn2cncn2)(c2ccc(Oc3ccc(Cl)cc3)cc2Cl)O1` (stereo not given), the molecule was classed as inactive.
